PubChem BioAssay (NCATS)
Several values for one entry are separate records, joined by “and”; a condition that tells them apart may be missing. Equal entries are not always repeated. Records with an inconclusive call do not appear. The source holds several records for some structures; these can differ, active in one and inactive in another. Activity calls are given as the source filed them. The call rests on the fitted dose curve.

Test: Primary qHTS to identify inhibitors of SARS-CoV-2 cell entry (AID 1645846); further: nearly all actives have a fitted effect of over 45% in size
Details: SARS-CoV-2 pseudovirus cell entry assay, luminescence; activity change, negative = inhibition: at 57.1 µM (top of the series) unless noted; series mostly up to 57.1 µM
Procedure, shortened: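 Inhibition of spike-mediated entry was scored in human ACE2-transfected Expi293F cells. Particles were MLV-pseudotyped with Wuhan-Hu-1 S carrying a 19-aa C-terminal deletion; signal was luciferase after two days, scaled between spike PP and fusion-protein-free PP.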
Potency means the concentration at half of the fitted maximal effect.

| SMILES | Potency | activity change, negative = inhibition |
| --- | --- | --- |
| CCc1cncnc1N1CCN(Cc2nc3ccc(C(F)(F)F)cc3[nH]2)CC1 | 28.2 µM (active) |  |
| CCCCCC[C@H]1C(=O)O[C@H](C)[C@H](NC(=O)c2cccc(NC=O)c2O)C(=O)O[C@@H](C)[C@@H]1OC(=O)CC(C)C |  | -94.1% |
| CCN(CC)CCOc1ccc(Nc2ncc3cc(-c4c(Cl)cccc4Cl)c(=O)n(C)c3n2)cc1 | 3.16 µM (active) |  |
| S=C(NCc1ccc2c(c1)OCO2)N1CCN(c2ncnc3c2oc2ccccc23)CC1 | 6.31 µM (active) |  |
| CC1(O)CC(c2nc(-c3ccc4ccc(-c5ccccc5)nc4c3)c3c(N)nccn23)C1 (stereo not drawn) |  | -23.9% |
| Cc1c(C(=O)Nc2ccc(N3C[C@@H](C)O[C@@H](C)C3)nc2)cccc1-c1ccc(OC(F)(F)F)cc1 | inactive and 12.6 µM (active) |  |
| C=CC(=O)Nc1cccc(Oc2nc(Nc3ccc(N4CCN(C)CC4)cc3OC)ncc2Cl)c1 | 31.6 µM (active) |  |
| C=CCNC(N)=S | inactive |  |
| CCC(=O)N1CCN(c2ccc(-n3c(=O)ccc4cnc5ccc(-c6cnc7ccccc7c6)cc5c43)cc2C(F)(F)F)CC1 |  | -91.2% [at 27.1 µM] |
| O=C(c1ccc(Nc2nccc(-c3cc4ccccc4s3)n2)cc1)N1CCC(N2CCCC2)CC1 | 11.2 µM (active) |  |
| CC(C)(C)COc1ccc(-n2cc(C(=O)O)cn2)cc1C#N |  | -72.8% |
| CCCCn1c(=O)n(Cc2ccccc2F)c(=O)c2[nH]c(Cc3ccc(NC(C)=O)cc3)nc21 | inactive |  |
| Cc1ccc(C(=O)N(CCCN)[C@@H](c2nc3cc(Cl)ccc3c(=O)n2Cc2ccccc2)C(C)C)cc1 |  | -95.6% |
| C[C@@]12O[C@@H](C[C@]1(O)CO)n1c3ccccc3c3c4c(c5c6ccccc6n2c5c31)CNC4=O | 1.41 µM (active) |  |
| Fc1cc(-c2cccc3ncc(-c4cnn(C5CCNCC5)c4)nc23)cc(F)c1CN1CCOCC1 | 12.6 µM (active) |  |
| CN(C)c1ccc(Nc2nc(N)n(C(=O)c3c(F)cccc3F)n2)cc1 | 12.6 µM (active) |  |
| CC(C)CC(=O)Nc1n[nH]c2c1CN(C(=O)C1CCN(C)CC1)C2(C)C | 5.62 µM (active) |  |
| CN(NC(=O)CC(=O)NN(C)C(=S)c1ccccc1)C(=S)c1ccccc1 |  | -97.7% |
| COc1cc2nccc(Oc3ccc(NC(=O)Nc4cc(C)on4)c(Cl)c3)c2cc1OC | 14.1 µM (active) |  |

| SMILES | Potency | activity change, negative = inhibition |
| --- | --- | --- |
| O=C1NS(=O)(=O)c2ccccc21 |  | -23.6% |
| COc1cc2c(cc1OC)[C@@H]1C(=O)c3ccc4c(c3O[C@@H]1CO2)C=CC(C)(C)O4 |  | -98.6% |
| CCN1CCN(CC(=O)Nc2ccc(-c3cccc4c(=O)cc(N5CCOCC5)oc34)c3sc4ccccc4c23)CC1 | 5.62 µM (active) |  |
| CC(=O)OCCN1C(=O)c2c(C)nc3ccc(S(=O)(=O)N4CCOCC4)cc3c2C1=O |  | 2.17% |
| Cc1cc(SCc2sc(-c3ccc(C(F)(F)F)cc3)nc2C)ccc1OCC(=O)O | inactive |  |
| CCCCCCCc1ccc(CCc2cccc(O)c2C(=O)O)cc1 |  | -27.4% |
| CC(C)(C)C(=O)Oc1ccc2c(c1)nc(NC(=O)c1cccc([N+](=O)[O-])c1)n2CCCO |  | -6.43% |
| COc1ccc2c(c1)CC[C@@H](CN(C)CC(=O)O)[C@H]2c1ccccc1 | inactive |  |
| S=C(SSC(=S)N1CCCCC1)N1CCCCC1 | 1.12 µM (active) |  |
| CC(C)(Sc1ccc(CCN(CCCCC2CCCCC2)C(=O)NC2CCCCC2)cc1)C(=O)O |  | 4.91% |
| CC(C)[C@H]1C(=O)N[C@H](CO)Cc2c[nH]c3cccc(c23)N1C | inactive |  |
| COc1c(C)cnc(Cn2cnc3c(Cl)nc(N)nc32)c1C |  | -96.5% |
| CN(C)CCN(C)C(=O)c1ccc(NC(=O)Nc2ccc(-c3nc(N4CCOCC4)c4ccn(CC(F)(F)F)c4n3)cc2)cc1 |  | -96.8% |
| COc1cc2nc(N3CCCN(C)CC3)nc(NC3CCN(Cc4ccccc4)CC3)c2cc1OC | 3.16 µM (active) |  |
| CN[C@@H](C)C(=O)N[C@H]1CCCC[C@H]2CC[C@@H](C(=O)N[C@@H](c3ccccc3)c3cn(CCCCc4ccc(CCCCn5cc([C@@H](NC(=O)[C@@H]6CC[C@@H]7CCCC[C@H](NC(=O)[C@H](C)NC)C(=O)N76)c6ccccc6)nn5)cc4)nn3)N2C1=O |  | -12% |
| CC1=C[C@@H]2[C@@H]([C@@H](O)C[C@@]3(C)[C@H]2C[C@@H](C)[C@]3(O)C(=O)CO)[C@@]2(C)Cc3cnn(-c4ccccc4)c3C=C12 | inactive |  |
| Clc1ccc2ncc(-c3cccc(NC4CNC4)n3)n2c1 |  | -15.1% |
| COCCn1c2c([n+](Cc3cnccn3)c1C)C(=O)c1ccccc1C2=O |  | -98.5% |
| O=c1cc(CN2CCOCC2)occ1OCCCCCSc1ccnc2cc(C(F)(F)F)ccc12 | 10 µM (active) |  |
